L3MBTL1 inh – inhibitors of human L3MBTL1; Potency, µM (series often up to 57.1 µM), inactives show at the top dose activity, negative = inhibition, hits mostly inhibitors; hit rate 0.66% among 230,000; AID 485360; Q9Y468; AlphaScreen L3MBTL1–H3K9me1 peptide binding; also: % is scaled to controls: 0 for no effect and ±100 for the full control effect; nearly all actives have a fitted effect of over 60% in size
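First, the protein-peptide complex forms for 30 min at room temperature (L3MBTL1 50 nM, biotinylated H3K9me1 peptide 75 nM). Next, compounds are pin-transferred and incubated 30 min. Finally, AlphaScreen beads are added and read after 30 min.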
G9a block – blocks human histone lysine methyltransferase G9a. Q96KQ7. G9a H3K9 monomethylation, AlphaScreen, 2 h. Potency, µM (top dose mostly 102 µM), without a hit: at the top dose activity, negative = inhibition, hits mostly inhibitors. hit rate 8.8% among 350,000; also: % is scaled to controls: 0 for no effect and ±100 for the full control effect; nearly all actives have a fitted effect of over 75% in size
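AlphaScreen detection with an anti-monomethyl H3K9 antibody quantified product after a 2 h room-temperature reaction containing 500 nM biotinylated H3K9 peptide, 20 µM SAM and 20 nM enzyme, which had been preincubated 15 min with compound.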
BAZ2B block – BAZ2B (human) inhibition | Q9UIF8 | Potency, µM (highest dose often 114 µM), for the others: at the highest dose activity change, negative = inhibition, usual class: inhibitors | hit rate 4.4% among 360,000 | AlphaScreen BAZ2B-H3K14Ac peptide displacement; also: % is scaled to controls: 0 for no effect and ±100 for the full control effect; nearly all actives have a fitted effect of over 60% in size
Target sequence (Q9UIF8 whole entry, looked up): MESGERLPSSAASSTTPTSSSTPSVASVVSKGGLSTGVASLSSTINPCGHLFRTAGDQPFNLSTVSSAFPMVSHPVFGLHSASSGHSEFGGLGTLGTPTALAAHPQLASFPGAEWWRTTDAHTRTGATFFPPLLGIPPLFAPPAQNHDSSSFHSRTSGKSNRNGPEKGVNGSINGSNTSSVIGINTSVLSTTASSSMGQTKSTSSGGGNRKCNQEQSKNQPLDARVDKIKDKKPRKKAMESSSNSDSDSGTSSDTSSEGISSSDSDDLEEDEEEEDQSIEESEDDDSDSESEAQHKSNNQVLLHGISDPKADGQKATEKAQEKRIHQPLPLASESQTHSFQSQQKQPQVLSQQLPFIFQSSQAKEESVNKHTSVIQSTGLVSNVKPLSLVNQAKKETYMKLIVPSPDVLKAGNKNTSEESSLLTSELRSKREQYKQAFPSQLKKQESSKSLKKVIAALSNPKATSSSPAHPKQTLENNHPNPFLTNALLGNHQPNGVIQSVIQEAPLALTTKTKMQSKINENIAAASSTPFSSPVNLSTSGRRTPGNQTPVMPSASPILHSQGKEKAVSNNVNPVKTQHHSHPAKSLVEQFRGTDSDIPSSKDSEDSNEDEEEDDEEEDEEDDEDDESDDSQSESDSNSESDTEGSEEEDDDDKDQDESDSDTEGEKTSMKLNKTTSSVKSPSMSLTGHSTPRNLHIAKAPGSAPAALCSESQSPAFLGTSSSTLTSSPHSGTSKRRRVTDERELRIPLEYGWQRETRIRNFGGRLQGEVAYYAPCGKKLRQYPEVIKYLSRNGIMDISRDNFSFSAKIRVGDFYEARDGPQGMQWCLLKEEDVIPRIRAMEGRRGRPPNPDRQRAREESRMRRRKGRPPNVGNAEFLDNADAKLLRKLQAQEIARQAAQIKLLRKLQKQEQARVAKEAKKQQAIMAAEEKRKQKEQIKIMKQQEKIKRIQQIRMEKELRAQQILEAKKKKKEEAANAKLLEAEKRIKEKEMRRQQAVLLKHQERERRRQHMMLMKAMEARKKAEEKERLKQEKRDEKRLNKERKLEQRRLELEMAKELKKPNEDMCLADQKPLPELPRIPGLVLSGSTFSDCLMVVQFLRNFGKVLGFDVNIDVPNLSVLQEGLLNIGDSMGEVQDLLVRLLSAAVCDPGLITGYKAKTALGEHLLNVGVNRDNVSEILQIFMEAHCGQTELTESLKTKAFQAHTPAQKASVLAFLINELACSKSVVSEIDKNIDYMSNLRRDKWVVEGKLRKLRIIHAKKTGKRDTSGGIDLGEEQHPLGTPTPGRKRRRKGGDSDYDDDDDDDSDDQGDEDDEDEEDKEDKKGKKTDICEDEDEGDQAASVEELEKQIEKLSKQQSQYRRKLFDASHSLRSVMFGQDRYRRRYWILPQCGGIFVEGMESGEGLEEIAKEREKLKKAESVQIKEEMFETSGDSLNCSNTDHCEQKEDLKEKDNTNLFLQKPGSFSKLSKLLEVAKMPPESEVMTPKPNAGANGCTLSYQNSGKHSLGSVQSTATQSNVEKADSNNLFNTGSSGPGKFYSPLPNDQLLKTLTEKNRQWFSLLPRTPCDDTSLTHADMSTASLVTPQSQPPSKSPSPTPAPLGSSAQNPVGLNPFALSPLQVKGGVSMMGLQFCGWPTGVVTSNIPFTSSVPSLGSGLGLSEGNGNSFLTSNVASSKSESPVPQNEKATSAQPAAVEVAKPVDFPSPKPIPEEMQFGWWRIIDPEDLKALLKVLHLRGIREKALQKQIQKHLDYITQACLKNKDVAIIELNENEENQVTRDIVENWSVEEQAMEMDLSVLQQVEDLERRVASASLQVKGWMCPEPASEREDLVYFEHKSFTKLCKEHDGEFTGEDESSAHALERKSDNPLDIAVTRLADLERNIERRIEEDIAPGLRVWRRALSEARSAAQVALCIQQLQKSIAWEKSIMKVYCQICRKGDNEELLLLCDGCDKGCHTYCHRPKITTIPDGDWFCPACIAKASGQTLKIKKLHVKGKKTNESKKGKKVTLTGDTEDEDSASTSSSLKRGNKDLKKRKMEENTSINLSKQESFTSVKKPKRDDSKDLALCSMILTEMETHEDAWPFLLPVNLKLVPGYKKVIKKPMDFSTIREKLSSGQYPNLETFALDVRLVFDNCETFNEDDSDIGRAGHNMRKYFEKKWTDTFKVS
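Compounds, titrated to a top concentration of 110 uM, were incubated 30 min at room temperature with preformed BAZ2B/acetyl-K14 H3 peptide complex (50 nM each). Proximity signal was measured by AlphaScreen after 20 min with beads.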
JMJD2A Tudor – blocks the human JMJD2A Tudor domain; O75164; Potency, µM (doses to about 114 µM), for the others: at the top dose activity change, negative = inhibition, hits mostly inhibitors; AlphaScreen JMJD2A-Tudor / H3K4me3 peptide binding; hit rate 4.4% among 390,000; also: % is scaled to controls: 0 for no effect and ±100 for the full control effect; nearly all actives have a fitted effect of over 50% in size
HP1b binding inh – HP1-beta chromodomain-methylated histone interaction inhibition; P83916; AlphaScreen HP1-beta / biotin-H3K9me3 peptide binding; Potency, µM (top dose mostly 114 µM), without a hit: at the top dose activity change, negative = inhibition, actives largely listed as inhibitors; hit rate 0.56% among 390,000; AID 540317; also: nearly all actives have a fitted effect of over 70% in size
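AlphaScreen: HP1-beta (50 nM) preformed 30 min with biotin-H3(1-18)K9me3 peptide (50 nM) in PBS pH 7.4, 0.01% Tween-20. Compound added for 30 min at RT, then streptavidin donor/nickel chelate acceptor beads (10 ug/mL) for 30 min.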
Sfp PPTase inh – inhibitors of Bacillus subtilis Sfp phosphopantetheinyl transferase | Biochemical Sfp PPTase activity, qHTS | Potency, µM, for the others: largest response in the series, negative = inhibition, actives largely listed as inhibitors | hit rate 3.5% among 310,000;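 also: the enzyme is Sfp with the accession as filed and its product quenches rhodamine fluorescence; 0% = enzyme reaction without inhibitor and -100% = no enzyme wells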
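Sfp 15 nM + cpd, 15 min RT; start w/ rhodamine-CoA 5 uM, BHQ-2-YbbR 12.5 uM (final); 50 mM Hepes pH 7.6, 10 mM MgCl2, 0.01% NP-40, 0.01% BSA; read 525/598 nm at 0 and 30 min.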
The depositor's hits bear a star; [ ] = dose if it differs, or a comment. Rows were chosen to be rich in hits. Some 12% of all compounds tested hit in one or more screens of this group. Calls follow the shape of the dose curve; as a rule, active = well fitted curve in the direction sought with a large enough effect; inconclusive = small, poorly fitted or top-dose-only effect, or another doubt; inactive = no such curve, though single readings can be large; an effect the other way counts as inactive or inconclusive. Potency is read from the fitted curve at half-maximal effect.

How did CC(C)(C)N1C(=O)c2ccccc2NC(=O)N1Cc1ccccc1 do in these assays?
G9a block: -24.1%[59 µM]; BAZ2B block: -12.3%; JMJD2A Tudor: -0.6%; HP1b binding inh: 37.2%; Sfp PPTase inh: 12.3%

Results for Cc1nc2cc(C(=O)OCC(=O)Nc3cccc(Cl)c3)ccc2n1-c1ccccc1 ?
L3MBTL1 inh: -8.7%; G9a block: 50.1µM*; BAZ2B block: 5.0%; JMJD2A Tudor: -23.4%[57.1 µM]; HP1b binding inh: 45.4%; Sfp PPTase inh: 10.8%

What do the screens show for `COc1ccc(C(=O)COC(=O)c2cc(-c3cccs3)nc3ccccc23)cc1`?
G9a block: 21.3%[59 µM]; BAZ2B block: 27.4%; JMJD2A Tudor: 16.3%; HP1b binding inh: 39.7%

Results for COc1cccc(Nc2nc(-c3sc(N)nc3C)cs2)c1 ?
L3MBTL1 inh: -9.1%; G9a block: inconclusive; BAZ2B block: 39.8µM*; JMJD2A Tudor: inconclusive; HP1b binding inh: inconclusive; Sfp PPTase inh: -9.7%

How did COc1ccc(C(Nc2ccccn2)c2oc(CO)cc(=O)c2O)cc1 (stereo not given) do in these assays?
L3MBTL1 inh: -3.9%; G9a block: 1µM*; BAZ2B block: inconclusive; JMJD2A Tudor: 8.91µM*; HP1b binding inh: inconclusive; Sfp PPTase inh: inconclusive

Results for COc1ccc(OC)c(NC(=O)c2c(NCc3ccc(OC)c(OC)c3)sc3c2CCC3)c1 ?
G9a block: inconclusive; BAZ2B block: -21.7%; JMJD2A Tudor: inconclusive; HP1b binding inh: -5.7%

How did Cc1cccc(N2CCN(C3(c4ccccc4)C(=O)c4ccccc4C3=O)CC2C)c1 (stereo not given) do in these assays?
G9a block: 8.91µM*; BAZ2B block: 8.91µM*; JMJD2A Tudor: inconclusive; HP1b binding inh: inconclusive

How did Cc1ccc(C)c(S(=O)(=O)Nc2cc(SCC(=O)O)c(O)c3ccccc23)c1 do in these assays?
L3MBTL1 inh: inconclusive; G9a block: 1.12µM*; BAZ2B block: 20µM*; JMJD2A Tudor: 39.8µM*; HP1b binding inh: inconclusive; Sfp PPTase inh: 3.55µM*

How did CCOc1cc(Br)ccc1S(=O)(=O)N1CCC(C(N)=O)CC1 do in these assays?
L3MBTL1 inh: 3.1%; G9a block: inconclusive; BAZ2B block: 12.3%; JMJD2A Tudor: -2.1%; HP1b binding inh: 42.7%; Sfp PPTase inh: 10.3%

How did CCC1CCCCN1C(=O)c1ccc(OC2CCN(Cc3ccccn3)CC2)cc1 (stereo not given) do in these assays?
G9a block: 17.8%; BAZ2B block: -24.0%; JMJD2A Tudor: -20.5%; HP1b binding inh: 18.8%; Sfp PPTase inh: 4.1%

What do the screens show for `O=C1c2ccccc2C(=O)N1OS(=O)(=O)c1ccc(F)cc1`?
G9a block: 2.24µM*; BAZ2B block: -31.8%; JMJD2A Tudor: 9.3%; HP1b binding inh: 41.5%; Sfp PPTase inh: 8.91µM*

Results for CC1CCc2[nH]nc(C(=O)O)c2C1 (stereo not given) ?
L3MBTL1 inh: 1.1%; G9a block: 28.2µM*; BAZ2B block: inconclusive; JMJD2A Tudor: 31.6µM*; HP1b binding inh: 12.6%; Sfp PPTase inh: -4.3%

What do the screens show for `Cc1noc(NS(=O)(=O)c2ccc(N/C=C\C(=O)c3cccc4ccccc34)cc2)c1C`?
L3MBTL1 inh: -6.7%; G9a block: inconclusive; BAZ2B block: 50.1µM*; JMJD2A Tudor: inconclusive; HP1b binding inh: inconclusive; Sfp PPTase inh: 79.4µM*

Results for OCCN1CCN(c2ncnc3sc(-c4ccccc4)cc23)CC1 ?
L3MBTL1 inh: -4.1%; G9a block: -31.9%; BAZ2B block: -11.8%; JMJD2A Tudor: -20.3%[11.4 µM]; HP1b binding inh: 15.7%; Sfp PPTase inh: 16.0%

How did CCOc1cc(/C=C2\N=C(SCC)SC2=O)cc([N+](=O)[O-])c1OC(C)=O do in these assays?
L3MBTL1 inh: -23.3%; G9a block: 10µM*; BAZ2B block: 12.6µM*; JMJD2A Tudor: inconclusive; HP1b binding inh: inconclusive; Sfp PPTase inh: inconclusive

How did CCOc1ccc(Oc2ccc(NC(=O)CSc3nncn3C)cc2)cc1 do in these assays?
L3MBTL1 inh: -6.5%; G9a block: inconclusive; BAZ2B block: -6.8%; JMJD2A Tudor: -18.6%; HP1b binding inh: 37.7%

Source: PubChem
